Records with an inconclusive call do not appear. Active and inactive are the calls of the source. Unless noted, calls come from the whole dose curve; as a rule, active = well fitted curve in the direction sought with a large enough effect; inconclusive = small, poorly fitted or top-dose-only effect, or another doubt; inactive = no such curve, though single readings can be large; an effect the other way counts as inactive or inconclusive.
Key:
[1] = qHTS for Inhibitors of Plasmodium falciparum (DD2) proliferation (AID 504314);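 note: parasite DNA measured by SYBR Green fluorescence after red cell lysis; plate controls were DMSO vehicle for no effect and artemisinin wells for full effect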
In short: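 Normalization used 0.29 uM artemisinin as full inhibition and DMSO as baseline. Parasitized erythrocytes were exposed to compounds for 72 h (37C, 5% CO2), then lysed with saponin/Triton buffer containing SYBR Green I.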

[2] = qHTS for Inhibitors of Plasmodium falciparum (GB4) proliferation (AID 504315);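 note: 0% = DMSO vehicle and -100% = 0.29 µM artemisinin control; nearly all actives have a fitted effect of over 50% in size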
In short: (§1)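 Parasite growth measured as SYBR Green DNA fluorescence (ex 485, em 535 nm) after overnight lysis following 72 h culture at 37 °C, 0.3% parasitemia, 2.5% hematocrit. Values normalized against DMSO and 0.29 uM artemisinin controls, with plate-stack correction.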

[3] = qHTS for Inhibitors of Plasmodium falciparum (7G8) proliferation (AID 504316);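 note: series mostly up to about 6.7 µM; 0% = DMSO vehicle and -100% = 0.29 µM artemisinin full kill; nearly all actives have a fitted effect of over 65% in size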
In short: as §1

[4] = qHTS for Inhibitors of Plasmodium falciparum (HB3) proliferation (AID 504318);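 note: 0% = DMSO vehicle and -100% = artemisinin control; nearly all actives have a fitted effect of over 60% in size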
In short: as §1

[5] = qHTS for Inhibitors of Plasmodium falciparum (CP250) proliferation (AID 504320);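 note: plate controls were DMSO vehicle for no effect and 0.29 µM artemisinin control for full effect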
In short: as §1

[6] = target: Atrial natriuretic peptide receptor 1 (Homo sapiens) (UniProt P16066); assay: Natriuretic polypeptide receptor (hNpr1) antagonism - Pilot CMLD screen (AID 1347052; calls by dose curve;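 note: HEK293 cells with hNpr1 stimulated by hNppA peptide at 0.1 nM; cGMP level read as GloSensor luciferase luminescence after agonist stimulation; series mostly up to about 9.2 µM; % is set by controls: 0 for no effect and ±100 for the full control effect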)
Sequence of Atrial natriuretic peptide receptor 1 (Homo sapiens) (P16066 whole entry, looked up): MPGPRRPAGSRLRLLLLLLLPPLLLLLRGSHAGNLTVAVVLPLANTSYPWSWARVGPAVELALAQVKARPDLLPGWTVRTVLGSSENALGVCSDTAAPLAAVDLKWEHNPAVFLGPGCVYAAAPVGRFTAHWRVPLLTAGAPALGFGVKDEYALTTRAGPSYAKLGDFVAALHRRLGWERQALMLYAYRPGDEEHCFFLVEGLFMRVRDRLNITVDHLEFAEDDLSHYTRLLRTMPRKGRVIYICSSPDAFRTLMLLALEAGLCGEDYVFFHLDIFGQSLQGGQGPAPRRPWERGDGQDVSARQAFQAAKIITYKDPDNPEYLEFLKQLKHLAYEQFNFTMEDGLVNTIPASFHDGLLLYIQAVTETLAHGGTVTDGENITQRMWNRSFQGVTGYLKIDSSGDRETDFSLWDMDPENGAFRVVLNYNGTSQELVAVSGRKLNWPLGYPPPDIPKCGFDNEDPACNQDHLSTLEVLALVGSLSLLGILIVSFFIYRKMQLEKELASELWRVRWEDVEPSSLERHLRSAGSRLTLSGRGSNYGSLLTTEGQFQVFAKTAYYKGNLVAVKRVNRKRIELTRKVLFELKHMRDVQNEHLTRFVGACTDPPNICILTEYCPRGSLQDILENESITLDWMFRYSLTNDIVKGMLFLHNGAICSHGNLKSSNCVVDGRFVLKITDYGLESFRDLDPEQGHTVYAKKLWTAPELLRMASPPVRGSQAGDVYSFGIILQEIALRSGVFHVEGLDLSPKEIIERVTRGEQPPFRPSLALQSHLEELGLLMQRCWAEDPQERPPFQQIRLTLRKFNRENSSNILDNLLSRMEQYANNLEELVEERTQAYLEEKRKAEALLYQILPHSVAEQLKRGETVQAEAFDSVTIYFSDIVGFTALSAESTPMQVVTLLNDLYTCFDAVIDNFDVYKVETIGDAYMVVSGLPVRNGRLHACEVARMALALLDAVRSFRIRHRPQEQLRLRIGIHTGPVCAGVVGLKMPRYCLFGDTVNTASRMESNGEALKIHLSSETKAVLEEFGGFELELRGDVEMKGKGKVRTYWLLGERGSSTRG

CN1c2ccccc2[C@@]2(O)C(=O)[C@@]1(C)[C@@H]1c3ccccc3C[C@H]12
inactive: Potency [1] | Potency [2] | Potency [3] | Potency [4] | Potency [5] | Potency [6]

COC(=O)C[C@H]1c2ccccc2[C@@H]2C(=C[C@@H](C)[C@H]3C(=O)NC(=O)[C@H]32)N1C(=O)OC
inactive: Potency [1] | Potency [2] | Potency [3] | Potency [4] | Potency [5] | Potency [6]

CCCCC1=CC2=C(c3ccco3)C(=O)C(C)(OC(=O)c3ccc(OC)cc3)C(=O)C2=CN1Cc1ccc2c(c1)OCO2 (stereo not drawn)
inactive: activity, negative = inhibition [1] 4.29% [at 1.12 µM] | Potency [2] | Potency [3] | Potency [4] | Potency [6]

O=C1[C@@H]2[C@H]3[C@H](O)[C@H](O)CC(=NOC[C@@H](O)COCc4ccco4)[C@@H]3CC[C@H]2C(=O)N1C[C@@H]1CCCO1
inactive: Potency [1] | Potency [2] | Potency [3] | Potency [4] | Potency [5] | Potency [6]

C[C@@H]1C[C@](C)(C(=O)c2ccc3c(c2)OCO3)C=C1c1ccc2c(c1)OCO2
inactive: Potency [1] | Potency [2] | Potency [3] | Potency [4] | Potency [6]
